From PubChem BioAssay AID504652 (National Center for Advancing Translational Sciences (NCATS), 2011) come the findings set out here.

Each structure is given as a SMILES string. Among all 360,000 compounds or so, about 11,000 (3.1%) were called active. The full list was thinned out, with actives kept by preference. Values without a mark were called inactive. No stated cut-off is given here; in the data, active means activity change below about -30%; inactive means the rest.
On the % scale 0 is the no-effect control and ±100 the full control effect.

Chain of D(1A) dopamine receptor (Homo sapiens) (P21728 whole entry, looked up): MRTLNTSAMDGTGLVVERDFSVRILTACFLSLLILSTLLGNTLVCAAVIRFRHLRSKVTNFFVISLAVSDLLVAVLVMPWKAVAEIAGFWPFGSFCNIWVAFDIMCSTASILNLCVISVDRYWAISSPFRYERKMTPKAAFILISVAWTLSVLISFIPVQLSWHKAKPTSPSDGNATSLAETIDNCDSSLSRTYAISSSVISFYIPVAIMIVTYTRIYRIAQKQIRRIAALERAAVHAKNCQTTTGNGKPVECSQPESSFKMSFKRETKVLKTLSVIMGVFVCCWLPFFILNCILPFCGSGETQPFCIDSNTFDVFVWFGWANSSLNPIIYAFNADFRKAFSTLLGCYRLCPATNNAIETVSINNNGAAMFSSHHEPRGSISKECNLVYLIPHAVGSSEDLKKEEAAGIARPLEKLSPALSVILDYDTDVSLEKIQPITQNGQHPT

The assay has as its target D(1A) dopamine receptor (Homo sapiens) (UniProt P21728). The experiment in a line: Antagonist of Human D 1 Dopamine Receptor: qHTS. Conditions: HEK293 TREx D1 cells, calcium flux, dopamine EC80; at 10 µM; active compounds read low. The essentials: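 Compound effects on dopamine-evoked calcium signalling were measured in tetracycline-induced HEK293 Trex D1 cells. Dopamine at EC80 followed a 180 s compound pre-read, and fluorescence was tracked kinetically for 180 s more.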
For orientation: In qHTS, concentration-response curves come from the screen itself.
On to `CC(C)C(NC(=O)c1cccc(S(=O)(=O)N2CCOCC2)c1)C(=O)NCCc1ccccn1` (centres undefined), for which the activity change, negative = inhibition was 10.6%.
As for `CCc1ccc2oc(-c3ccc(C)c(NC(=O)/C=C/c4ccco4)c3)nc2c1`, the activity change, negative = inhibition is -0.213%.
On to `O=C(CSc1nnc(C2CC2)n1Cc1ccccc1)Nc1cccnc1Cl`, for which the activity change, negative = inhibition is 8.52%.
Then `CCC(=O)N1CCc2cc(S(=O)(=O)NCCC(=O)Nc3cccc(C)c3C)ccc21`, with -2.16%; and `COC(=O)c1ccccc1NC(=O)Cn1c(=O)n(-c2cccc(C(F)(F)F)c2)c(=O)c2c(C)c(C)sc21`, with 0.199%; and `CCC(=O)N(Cc1ccccc1)c1ccccn1`, with -9.42%.
Then `CCOc1ccc2oc(=O)cc(CN3CCN(C(=O)c4ccc(F)cc4)CC3)c2c1`, with -25%.
Then `O=S1(=O)CCC(NC(=S)SCc2ccccc2Br)C1` (centres undefined), with -63% (active); and `CC(C)n1ncc2c(C(=O)Nc3ccc(CC#N)cc3)cc(C3CC3)nc21`, with -2.28%; and `Cc1ccc(NC(=O)CSc2nc3ccccc3c3nc(CCn4cncc4C)nn23)cc1F`, with -2.83%.
For the molecule `O=C(CSc1ccc(-c2ccccc2)nn1)NCC1CCCO1` (centres undefined), the activity change, negative = inhibition was 5.37%.
As for `Cc1cccc(NC(=S)NCCc2ccc(Cl)cc2)c1C`, the activity change, negative = inhibition was -8.27%.
With `COc1ccccc1-c1cc(C(F)(F)F)nc(S(=O)(=O)CCCC(=O)Nc2cc(C)ccc2O)n1`, the activity change, negative = inhibition is -0.269%.
In the case of `O=C(CCCN1CCc2[nH]c3ccc(F)cc3c2C1)c1ccc(F)cc1`, the activity change, negative = inhibition was -73% (active).
`Cc1c(Cl)cccc1NC(=O)C1CCCN(C(=O)c2cnn(-c3ccccc3)c2-n2cccc2)C1` (centres undefined): the activity change, negative = inhibition was 7.6%.
As to `CS(=O)(=O)N1CCN(c2ccc(C(=O)NC3C4CC5CC(C4)CC3C5)cc2[N+](=O)[O-])CC1` (centres undefined), the activity change, negative = inhibition was -9.31%.
`CCOc1ccc(CNCCSc2nnnn2C)cc1`: the activity change, negative = inhibition is -2.56%.
Then `Cn1c(=O)cc(OCC(=O)N2CCN(c3ccccc3)CC2)c2ccccc21`, with -4.64%.
Then `Cc1ccc(S(=O)(=O)NCc2nc3ccccc3c(=O)n2N)cc1`, with -32.4% (active).
On to `CCOC(=O)C1CCCN(C(=O)Cn2ncc3c(C)n(Cc4ccc(F)cc4)c(C)c3c2=O)C1` (centres undefined), for which the activity change, negative = inhibition was -36.8% (active).
For the molecule `Fc1ccccc1Cn1cnc(NC(=S)NCCc2ccccc2)n1`, the activity change, negative = inhibition was 0.584%.
For `O=S(=O)(NCCOc1cccc2cccnc12)c1ccc(F)cc1`, the activity change, negative = inhibition is 6.87%.
As for `O=C(COc1ccccc1)NCc1ccc2c(c1)CCN2C(=O)c1ccc(F)cc1`, the activity change, negative = inhibition was -7.02%.
Then `COc1cccc(NC(=O)CN(C)C(C)C(=O)Nc2ccc(C#N)cc2)c1` (centres undefined), with -40.7% (active).
For the molecule `CCCS(=O)(=O)N1CCCC(C(=O)NCCN2CCCCC2C)C1` (centres undefined), the activity change, negative = inhibition is -41.8% (active).
Then `Cc1oc2ccc(O)c(CN3CCC(C)CC3)c2c1C(=O)Nc1ccccc1`, with 7.02%; and `Nc1cccc(-c2cc(-c3ccccc3)nc(-c3cccc(N)c3)n2)c1`, with -35% (active).
In the case of `O=C(NCCCN1CCN(c2cccc(Cl)c2)CC1)c1nnc(Cc2ccc(F)cc2Cl)o1`, the activity change, negative = inhibition is -33.5% (active).
Then `COc1cc(C(=O)N2CCN(C/C=C/c3ccccc3)CC2)cc(OC)c1C`, with 6.67%.
On to `CCCCN(C)S(=O)(=O)c1ccc(C(=O)Nc2sc3c(c2C(N)=O)CC(C)(C)NC3(C)C)cc1`, for which the activity change, negative = inhibition was 18.5%.
Then `Cc1ccc(C(=O)N2CCc3cc(CNC(=O)c4ccc(Br)cc4)ccc32)cc1`, with 3.02%; and `CCc1ccccc1N1CC(c2nc3ccccc3n2CCCCOc2ccccc2)CC1=O` (centres undefined), with -13.7%; and `CN1CCN(c2ccc(S(=O)(=O)Nc3ccccc3)cc2[N+](=O)[O-])CC1`, with -46.5% (active).
Then `CCOc1cc(C(=O)NCCc2csc3nc(-c4ccc(C)cc4)nn23)cc(OCC)c1OCC`, with 3.63%; and `CCCN(C(=O)Cn1ncc2c([nH]c3ccc(C)cc32)c1=O)c1ccccc1C`, with 11.2%; and `CC(=O)NNC1=Nc2ccccc2N(C)C(C)C1` (centres undefined), with 3.33%.
Then `Cc1cccc(N2CCN(c3ccc(C(=O)O)cc3NC(=O)c3ccccc3F)CC2C)c1` (centres undefined), with 20.1%.
Take `COc1ccc(CNC(=O)Cn2nnc(-c3ccccc3F)n2)cc1`: the activity change, negative = inhibition is 7.31%.
As for `COc1cccc(C(=O)NC2=NC(c3ccc(N(C)C)cc3)CC(=O)N2)c1` (centres undefined), the activity change, negative = inhibition was -6.47%.
Then `Cc1nc(SCC(=O)N2CCN(c3ccccc3)CC2)[nH]c(=O)c1C`, with -2.36%.
Consider `CCOC(=O)Cc1ccc(NC(=O)Nc2c[nH]c(=O)[nH]c2=O)cc1`, for which the activity change, negative = inhibition is 0.423%.
Then `O=Cc1c(Nc2ccccc2Cl)nc2ccccn2c1=O`, with 9.2%; and `Cc1ccc2nc(COc3cccc(NC(=O)c4ccccc4Cl)c3)cc(=O)n2c1`, with -6.97%; and `CCOc1ccccc1NC(=O)CCN1CCN(S(=O)(=O)c2ccc(OC)cc2)CC1`, with -3.32%.
Take `Cc1ccc(N(C)C(=O)C2CCN(S(=O)(=O)c3ccc4c(c3)CCCN4C(=O)C3CCC3)CC2)cc1`: the activity change, negative = inhibition was 10.1%.
In the case of `COc1cccc(-c2nc(S(=O)(=O)c3ccc(C)cc3)c(NCc3ccccc3)o2)c1`, the activity change, negative = inhibition was 24.7%.
Turning to `COc1cc(NS(=O)(=O)c2ccc(NC(=O)CN3C(=O)c4ccccc4C3=O)cc2)ncn1`, the activity change, negative = inhibition is 11.7%.
Then `OCC1(CCc2ccccc2)CCN(Cc2ccc3nsnc3c2)CC1`, with -86% (active).
For `Cc1ccc(C)c(N2CCN(C(=O)CN3C(=O)COc4ccc(S(=O)(=O)N5CCCCCC5)cc43)CC2)c1`, the activity change, negative = inhibition is -0.74%.
Then `Cc1cccc(C(=O)Nc2ccc(-c3nc4ccccc4s3)c(C)c2)c1`, with -25.8%; and `Cc1c(C(=O)NCC2CCCO2)sc2nc(-c3ccccc3)cn12` (centres undefined), with 2.03%; and `COc1cccc(CNC(=O)CCc2nc(-c3ccc(C)cc3)no2)c1`, with -1.26%.
On to `CC1=C(C(=O)OCC2CCCCC2)C(c2c(F)cccc2Cl)CC(=O)N1` (centres undefined), for which the activity change, negative = inhibition was -8.23%.
Then `N#Cc1ccc(OCCN2C(=O)NC3(CCSC3)C2=O)cc1` (centres undefined), with -30.6% (active); and `Cc1ccccc1OCc1ccc(-c2nc(C#N)c(N3CCCCC3)o2)o1`, with 2.09%; and `COc1cc(NC(=O)Cn2c(=O)n(Cc3ccco3)c(=O)c3oc4ccccc4c32)cc(OC)c1`, with 8.05%.
`O=C(CSc1nccn1Cc1ccc(Cl)cc1)NCc1ccccc1`: the activity change, negative = inhibition is -34.5% (active).
Then `COc1ccc(Cl)cc1NC(=O)Cn1c(=O)c2ccccc2n2nncc12`, with 3.48%; and `CN(C)c1ccc(C(=O)NCC(=O)OC(C(=O)Nc2cc(C(F)(F)F)ccc2Cl)c2ccccc2)cc1` (centres undefined), with -15.1%; and `O=c1cc(COc2cccc(C(F)(F)F)c2)nc2sc3c(n12)CCCC3`, with -4.09%.
`CC(C)c1ccc(C2CC(=O)N3CN(C4CCCCC4)CSC3=C2C#N)cc1` (centres undefined): the activity change, negative = inhibition was -4.95%.
For `O=C(c1cccs1)c1cn(CCOc2ccc(Cl)cc2)c2ccccc12`, the activity change, negative = inhibition is -2.17%.
Then `Cc1ccccc1OCCSc1nc2ccc(NC(=O)c3ccco3)cc2s1`, with -30%; and `COc1ccc(CNc2nc(-c3ccc(Cl)cc3)nn2C(=O)c2ccccc2)cc1`, with -0.876%.
Then `CCc1ccccc1NC(=O)Cn1c(=O)n(CC2CCC(C(=O)NCCc3ccccc3)CC2)c(=O)c2ccccc21` (centres undefined), with 9.85%; and `COc1ccc(/C(O)=C2/C(=O)C(=O)N(CCCN(C)C)C2c2ccccc2)cc1OC` (centres undefined), with -33.2% (active); and `COc1cccc(N2CCN(S(=O)(=O)c3cc(Br)cc4c3N(C(=O)C3CC3)CC4)CC2)c1`, with -4.38%.
As for `Cc1ccc(NC(=S)NCCc2ccc(Cl)cc2)c(C)c1`, the activity change, negative = inhibition is 22.5%.
As for `[O-][n+]1onc2c1CCc1[nH]c(-c3ccccc3)nc1-2`, the activity change, negative = inhibition was -44.1% (active).
With `Cc1ccc(NC(=O)OCCNC(=O)c2ccncc2)cc1`, the activity change, negative = inhibition was -26.6%.
Then `CC(=O)Nc1ccc(NS(=O)(=O)c2cc(C)sc2C)cc1`, with -48.1% (active); and `O=C(NCCCN1CCOCC1)c1ccc([N+](=O)[O-])cc1[N+](=O)[O-]`, with -7.86%.
Then `Cc1ccccc1C(=O)Nc1sc2c(c1C(=O)N1CCC(C)CC1)CCCC2`, with 5.36%.
For the molecule `CN(Cc1ccccc1)c1ncnc2onc(-c3ccc(F)cc3)c12`, the activity change, negative = inhibition was -1.84%.
Then `Cc1ccc(-c2nc(CS(=O)(=O)CC(=O)NCc3ccccc3Cl)c(C)o2)cc1`, with 3.92%.
Regarding `O=C(CSc1ncn[nH]1)Nc1nc(-c2cccc([N+](=O)[O-])c2)cs1`, the activity change, negative = inhibition is -1.2%.
Then `COc1ccc(N2CCN(CCNC(=O)c3nnc(Cc4c(F)cccc4Cl)o3)CC2)cc1`, with 5.46%.
Then `Cc1c(Cl)cccc1NC(=O)Cn1cc(C(=O)c2cccs2)c2ccccc21`, with -23.5%; and `COc1ccc(/C(O)=C2/C(=O)C(=O)N(CC3CCCO3)C2c2ccc(OC)c(OC)c2)cc1` (centres undefined), with -3.45%; and `Oc1c(C(c2ccccn2)N2CCOCC2)ccc2cccnc12` (centres undefined), with -33.9% (active).
Then `Cc1cc(OCCN2CCCC2)cc(C(C)C)c1`, with -2.52%.
Turning to `Cc1ccccc1NC(=O)Cn1cc(C(=O)c2cccs2)c2ccccc21`, the activity change, negative = inhibition was -14.9%.
Consider `Cc1ccc2[nH]cc(CCNC(=O)c3ccc([N+](=O)[O-])cc3)c2c1`, for which the activity change, negative = inhibition is -29.3%.
Then `CCOC(=O)c1ccc(NC(=O)CC2C(=O)N(c3cccc(OC)c3)C(=O)N2C2CCCCC2)cc1` (centres undefined), with -8.12%.
Then `Cc1ccc(C)c(Cn2c(C)c(CNCc3ccc(F)cc3)c(C(=O)O)c2C)c1`, with -10.2%; and `CC(=O)Cn1cnc2c(cnn2-c2ccccc2)c1=O`, with -39.3% (active); and `CC(Sc1oc(-c2ccco2)nc1S(=O)(=O)c1ccc(Br)cc1)c1ccccc1` (centres undefined), with 6.94%.
Consider `Nc1nc(NC(=O)/C=C/c2ccccc2)nn1-c1ccccc1`, for which the activity change, negative = inhibition is -60.9% (active).
Then `O=C(Nc1cccc(Cl)c1)c1csnn1`, with 0.926%; and `O=CN1CCN(C(=O)c2ccc3c(c2)OCO3)CC1`, with 11.7%.
Consider `Cc1ccc(Cl)cc1NC(=O)NC1COc2ccccc2C1` (centres undefined), for which the activity change, negative = inhibition is -23%.
Regarding `COc1ccc(CNCCCO)cc1OC`, the activity change, negative = inhibition is 14.1%.
Then `FC(F)(F)c1cc(Nc2nc3ccccc3c3nncn23)ccc1Cl`, with -0.606%.
Then `CC(NC(=O)c1cc(=O)[nH]c2ccccc12)c1ccc(F)cc1F` (centres undefined), with -0.391%.
